This is part of a sample that, as a whole, favours compounds with a hit. Of some 83,000 tested, about 20% had one in any assay.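 Percent growth is the endpoint: 0 to 100 indicates growth inhibition (40 means 60% inhibition), 0 means no net growth, and negative values indicate cell death.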 Activity calls are given as the source filed them. How the source made its calls: active means growth percent below 10; inactive means the rest.
What was measured:
Assay in all cases: NCI-60 one-dose screen, 48 h (100 = growth as untreated, 0 = no growth, -100 = all killed)
SK-MEL-2 melanoma = settings: 10 µM
EKVX NSCLC = settings: 10 µM unless noted
SN12C renal = settings: 10 µM unless noted
UO-31 renal = settings: 10 µM unless noted
TK-10 renal = settings: 10 µM unless noted
ACHN renal = settings: 10 µM unless noted
A498 renal = settings: 10 µM unless noted
CCRF-CEM leukemia = settings: 10 µM unless noted
MOLT-4 leukemia = settings: 10 µM unless noted
SR leukemia = settings: 10 µM unless noted
RPMI-8226 leukemia = settings: 10 µM unless noted
OVCAR-8 ovarian = settings: 10 µM unless noted
OVCAR-5 ovarian = settings: 10 µM unless noted
OVCAR-4 ovarian = settings: 10 µM unless noted
IGROV1 ovarian = settings: 10 µM unless noted
OVCAR-3 ovarian = settings: 10 µM unless noted
NCI/ADR-RES ovarian = settings: 10 µM unless noted
SK-OV-3 ovarian = settings: 10 µM unless noted
HS 578T breast = settings: 10 µM

Measured: growth

Cc1cc(N(CCNc2ccnc3cc(Cl)ccc23)Cc2ccc3c(c2)OCO3)nc(N2CCN(C)CC2)n1
active: SK-MEL-2 melanoma -57.5% | UO-31 renal 2.58% | TK-10 renal -24.9% | ACHN renal -20.6% | CCRF-CEM leukemia -11.8% | MOLT-4 leukemia 0.0794% | SR leukemia -33.4% | RPMI-8226 leukemia -42.3%
inactive: EKVX NSCLC 73.4% | SN12C renal 60.7% | A498 renal 42.6% | OVCAR-8 ovarian 20.3% | OVCAR-5 ovarian 97.2% | OVCAR-4 ovarian 36% | IGROV1 ovarian 51.7% | OVCAR-3 ovarian 26.5% | NCI/ADR-RES ovarian 40.9%

Cc1cc2c(-c3nc4ccccn4c3Nc3cccc4ccccc34)c(O)c(O)cc2c(O)c1-c1c(C)cc2c(-c3nc4ccccn4c3Nc3cccc4ccccc34)c(O)c(O)cc2c1O
inactive: SK-MEL-2 melanoma 38.3% | EKVX NSCLC 51.4% | SN12C renal 16.7% | UO-31 renal 44% | TK-10 renal 50.9% | ACHN renal 49.2% | A498 renal 29.6% | CCRF-CEM leukemia 27.3% | MOLT-4 leukemia 31.2% | SR leukemia 27.5% | RPMI-8226 leukemia 14.5% | OVCAR-8 ovarian 39.8% | OVCAR-5 ovarian 66.8% | OVCAR-4 ovarian 56% | SK-OV-3 ovarian 24.2% | IGROV1 ovarian 47.8% | OVCAR-3 ovarian 68.3% | HS 578T breast 39.7% | NCI/ADR-RES ovarian 81.6%

C=CC[n+]1c(/C=C2\Sc3ccccc3N2C)sc(-c2ccccc2)c1-c1ccccc1
active: SK-MEL-2 melanoma -15.5% | SN12C renal 8.01% | UO-31 renal 6.58% | TK-10 renal -6.28% | ACHN renal 8.86% | A498 renal 7.29% | MOLT-4 leukemia -4.71% | SR leukemia 1.88% | RPMI-8226 leukemia 0.0474% | SK-OV-3 ovarian -15%
inactive: EKVX NSCLC 16.5% | CCRF-CEM leukemia 23.2% | OVCAR-8 ovarian 15.1% | OVCAR-5 ovarian 21.9% | OVCAR-4 ovarian 23.8% | IGROV1 ovarian 36.7% | OVCAR-3 ovarian 15.1% | NCI/ADR-RES ovarian 85%

CCN1CCN(c2cc(C)nc(N(CCCNc3ccnc4cc(Cl)ccc34)Cc3cccs3)n2)CC1
inactive: EKVX NSCLC 42.3% | SN12C renal 39% | OVCAR-8 ovarian 15.7% | OVCAR-5 ovarian 69.8% | OVCAR-4 ovarian 30.4% | SK-OV-3 ovarian 65.5% | IGROV1 ovarian 10.3% | NCI/ADR-RES ovarian 28.5%
active: SK-MEL-2 melanoma -37.8% | UO-31 renal -76.1% | TK-10 renal -41% | ACHN renal 7.79% | A498 renal -13.7% | CCRF-CEM leukemia 1.95% | MOLT-4 leukemia 5.24% | SR leukemia -34% | RPMI-8226 leukemia -33.6% | OVCAR-3 ovarian -2.11% | HS 578T breast -22.4%

CC[n+]1c(/C=C/C=C2\N(C)c3ccccc3C2(C)C)sc2ccccc21
inactive: EKVX NSCLC 10.9% | UO-31 renal 12.6% | TK-10 renal 21.5% | A498 renal 12.3% | OVCAR-8 ovarian 12.8% | OVCAR-5 ovarian 27.4% | OVCAR-4 ovarian 19.9% | IGROV1 ovarian 32% | NCI/ADR-RES ovarian 30.4%
active: SK-MEL-2 melanoma -16.2% | SN12C renal 5.6% | ACHN renal 7.97% | CCRF-CEM leukemia 3.17% | MOLT-4 leukemia -19.1% | SR leukemia -5.33% | RPMI-8226 leukemia -31% | OVCAR-3 ovarian 8.88%

O=C(Cc1ccccc1)Nc1nnc(NC2CCN(c3nnc(NC(=O)Cc4ccccc4)s3)CC2)s1
inactive: SK-MEL-2 melanoma 122% | EKVX NSCLC 90.2% | SN12C renal 86% | UO-31 renal 74.4% | TK-10 renal 110% | ACHN renal 103% | A498 renal 43.8% | CCRF-CEM leukemia 72.4% | MOLT-4 leukemia 91.3% | SR leukemia 84.9% | RPMI-8226 leukemia 58.9% | OVCAR-8 ovarian 95.2% | OVCAR-5 ovarian 94.3% | OVCAR-4 ovarian 98.8% | SK-OV-3 ovarian 84% | IGROV1 ovarian 84.8% | OVCAR-3 ovarian 94.4% | HS 578T breast 78.6% | NCI/ADR-RES ovarian 98.4%

CC(C)(C)C(=O)OCOP(=O)(OCOC(=O)C(C)(C)C)C1CCCN(OC(=O)c2ccccc2)C1=O (centres undefined)
inactive: SK-MEL-2 melanoma 51% | EKVX NSCLC 21.4% | UO-31 renal 11.5% | TK-10 renal 11.7% | ACHN renal 15.7% | A498 renal 10.9% | OVCAR-5 ovarian 65.5% | OVCAR-4 ovarian 31.9% | SK-OV-3 ovarian 20.6%
active: SN12C renal 4.97% | CCRF-CEM leukemia 4.03% | MOLT-4 leukemia 7.12% | SR leukemia 7.15% | RPMI-8226 leukemia -30.8% | OVCAR-8 ovarian 7.36% | IGROV1 ovarian 5.28% | OVCAR-3 ovarian 7.34% | HS 578T breast 8% | NCI/ADR-RES ovarian 3.76%

COC(=O)CCCNc1c(-c2c(O)c(O)cc3c(O)c(-c4c(C)cc5c(-c6nc7ccccn7c6NCCCC(=O)OC)c(O)c(O)cc5c4O)c(C)cc23)nc2ccccn12
inactive: SK-MEL-2 melanoma 60.1% | EKVX NSCLC 61.8% | SN12C renal 21.7% | UO-31 renal 57.8% | TK-10 renal 64.4% | ACHN renal 78.7% | A498 renal 32.1% | CCRF-CEM leukemia 27.4% | MOLT-4 leukemia 15.7% | SR leukemia 24.3% | RPMI-8226 leukemia 22.5% | OVCAR-8 ovarian 51.4% | OVCAR-5 ovarian 119% | OVCAR-4 ovarian 98.6% | SK-OV-3 ovarian 50.5% | IGROV1 ovarian 34.8% | OVCAR-3 ovarian 64.6% | HS 578T breast 34.5% | NCI/ADR-RES ovarian 100%

COc1cc2c3c(c1)nc(C)n3CCC2
inactive: SK-MEL-2 melanoma 100% | EKVX NSCLC 95.5% | SN12C renal 99.6% | UO-31 renal 91.1% | TK-10 renal 99% | ACHN renal 108% | A498 renal 100% | CCRF-CEM leukemia 93.2% | MOLT-4 leukemia 98.4% | SR leukemia 101% | RPMI-8226 leukemia 105% | OVCAR-8 ovarian 96.4% | OVCAR-5 ovarian 102% | OVCAR-4 ovarian 96% | SK-OV-3 ovarian 90.8% | IGROV1 ovarian 109% | OVCAR-3 ovarian 109% | HS 578T breast 105% | NCI/ADR-RES ovarian 103%

NC(=O)c1n[nH]n2c1nc(=O)c1c3c(sc12)CCCC3
inactive: SK-MEL-2 melanoma 106% | EKVX NSCLC 101% | SN12C renal 101% | UO-31 renal 84.4% | TK-10 renal 106% | ACHN renal 111% | A498 renal 115% | CCRF-CEM leukemia 84.2% | MOLT-4 leukemia 100% | SR leukemia 101% | RPMI-8226 leukemia 94.2% | OVCAR-8 ovarian 101% | OVCAR-5 ovarian 111% | OVCAR-4 ovarian 118% | SK-OV-3 ovarian 105% | IGROV1 ovarian 104% | OVCAR-3 ovarian 107% | HS 578T breast 110% | NCI/ADR-RES ovarian 106%

Nc1c2c(c(O)c3c1=C(CO)C=N3)=NCCS2
active: SK-MEL-2 melanoma -54.6% | EKVX NSCLC -63.8% | SN12C renal -63.4% | UO-31 renal -86.3% | TK-10 renal -79.4% | ACHN renal 0.734% | A498 renal -88.2% | CCRF-CEM leukemia 6.13% | MOLT-4 leukemia -24.7% | SR leukemia 3% | RPMI-8226 leukemia -30.8% | OVCAR-8 ovarian -46.4% | OVCAR-5 ovarian -70.5% | OVCAR-4 ovarian -95.3% | SK-OV-3 ovarian -90.9% | IGROV1 ovarian -64.3% | OVCAR-3 ovarian -62.3% | HS 578T breast 5.57% | NCI/ADR-RES ovarian -24.8%

CC(=O)C(C(C)=O)C(c1ccccc1)C(C(C)=O)C(C)=O
inactive: SK-MEL-2 melanoma 100% | EKVX NSCLC 96.9% | SN12C renal 98.9% | UO-31 renal 90.9% | TK-10 renal 98.1% | ACHN renal 106% | A498 renal 105% | CCRF-CEM leukemia 93.5% | MOLT-4 leukemia 104% | SR leukemia 105% | RPMI-8226 leukemia 98.7% | OVCAR-8 ovarian 96.5% | OVCAR-5 ovarian 102% | OVCAR-4 ovarian 87.1% | SK-OV-3 ovarian 95.4% | IGROV1 ovarian 104% | OVCAR-3 ovarian 116% | HS 578T breast 99.8% | NCI/ADR-RES ovarian 94.5%

Cc1cc2c(-c3nc4ccccn4c3N)c(O)c(O)cc2c(O)c1-c1c(C)cc2c(-c3nc4ccccn4c3N)c(O)c(O)cc2c1O
inactive: EKVX NSCLC 21.8% | SN12C renal 10.1% | UO-31 renal 31.2% | TK-10 renal 11.9% | ACHN renal 17.4% | CCRF-CEM leukemia 23.1% | MOLT-4 leukemia 23.5% | SR leukemia 26.9% | OVCAR-8 ovarian 19.9% | OVCAR-5 ovarian 36.7% | OVCAR-4 ovarian 33.7% | IGROV1 ovarian 28.9% | OVCAR-3 ovarian 26.5% | HS 578T breast 37.6% | NCI/ADR-RES ovarian 26.4%
active: SK-MEL-2 melanoma -20.6% | A498 renal 2.77% | RPMI-8226 leukemia 9.18% | SK-OV-3 ovarian -10.4%

N#Cc1cc2[nH]c3ccc(OC(F)(F)F)cc3c2oc1=O
inactive: SK-MEL-2 melanoma 66.5% | EKVX NSCLC 76.1% | SN12C renal 95.9% | UO-31 renal 59.1% | TK-10 renal 132% | ACHN renal 84.4% | A498 renal 76.8% | CCRF-CEM leukemia 90.4% | MOLT-4 leukemia 84.5% | SR leukemia 26.2% | RPMI-8226 leukemia 89.1% | OVCAR-8 ovarian 86.8% | OVCAR-5 ovarian 118% | OVCAR-4 ovarian 73.7% | IGROV1 ovarian 78.9% | OVCAR-3 ovarian 67.1% | HS 578T breast 86.2% | NCI/ADR-RES ovarian 70.9%

COc1cc(-c2nc(C(=O)Nc3ccc(C)cc3)nn2-c2ccc(F)c(F)c2)cc(OC)c1OC
inactive: SK-MEL-2 melanoma 89.5% | EKVX NSCLC 99.9% | SN12C renal 97.5% | UO-31 renal 72.9% | TK-10 renal 98.8% | ACHN renal 105% | A498 renal 112% | CCRF-CEM leukemia 102% | MOLT-4 leukemia 94.9% | SR leukemia 91.8% | RPMI-8226 leukemia 103% | OVCAR-8 ovarian 103% | OVCAR-5 ovarian 117% | OVCAR-4 ovarian 103% | SK-OV-3 ovarian 89.1% | IGROV1 ovarian 86.9% | OVCAR-3 ovarian 107% | HS 578T breast 121% | NCI/ADR-RES ovarian 93.6%
